Each structure is given as a SMILES string. Among all 68,000 compounds or so, about 2,700 (4%) showed an effect of 50% or more. Shown is part of a subset that was picked to be rich in strong results.

The subject of the assay is Plasmodium berghei. The assay can be described thus: Screen against P. berghei liver stage (PbLuc), transformed with Luciferase, at 2uM. It counts as functional, HepG2. As to conditions: tested at 2 uM.
As for `CC(=O)Nc1nc(C(=O)N2CCCC(n3nc(C)cc3C)C2)cs1` (stereo unspecified), the INHIBITION came out at -45.23%.
Consider `CN1CCC(O)(CNC(=O)c2cc(COc3cccc(F)c3)[nH]n2)CC1`, for which the INHIBITION was -13.79%.
As for `CCOc1ccccc1OC1CCN(C(=O)c2cc[nH]n2)CC1`, the INHIBITION is 7.54%.
The figure for `O=C(c1ccc(NC2CC2)nc1)N1CCCC(n2cccn2)C1` (stereo unspecified) is 54.85%.
The figure for `OC(CNCCn1cccn1)c1ccc(F)c(F)c1` (stereo unspecified) is 21.91%; for `CNc1ccc(Cl)cc1C(=O)N1CCC(Cn2cc(CN)nn2)CC1` it is 3.72%; for `O=C(NC[C@H]1Cn2c(-c3ccccc3)cnc2CO1)C1CC1` it is 35.6%.
As for `CNC(=O)C(C)NC(=O)c1cc(COc2ccc(OC)cc2Cl)[nH]n1` (stereo unspecified), the INHIBITION was found to be 55.36%.
Take `CC(=O)c1cc(C(=O)NC2(c3ccc(Br)cc3)CC2)n(C)c1`: the INHIBITION came to 63.4%.
The same measure for `Cn1cc(CN2CCN(CC3(c4ccccc4)CC3)CC2)cn1`: 27.03%.
The figure for `CCC(CNC(=O)Cc1c(C)noc1C)N1CCCC1` (stereo unspecified) is -15.63%.
As for `Cc1cccc(NC2CCN(C(=O)Nc3ccccn3)CC2)n1`, the INHIBITION is -7.13%.
Take `O=C(N1CCCC1)N1CCC2(CC1)C(=O)N(CC1CC1)c1ccccc12`: the INHIBITION stood at 31.5%.
The same measure for `COc1ccc(SC(C)C(=O)N2CCC(C(N)=O)CC2)cc1` (stereo unspecified): -12.36%.
For `COc1cccc(CC(=O)N2CCCC2c2nc(C)c(C)c(O)n2)c1` (stereo unspecified), the INHIBITION is recorded as 55.74%.
The same measure for `CN(Cc1ccc(C(=O)Nc2sccc2C#N)cc1)Cc1ccno1`: 26.74%; for `CCNc1nc2c(s1)C(=O)CN(C(=O)NCCc1ccccc1)C2`: 12.31%; for `CCOc1ncccc1C(=O)N1CCCCC1c1nccs1` (stereo unspecified): 67.59%.
Consider `COc1cc(S(=O)(=O)N2CCc3ccccc32)cc(C(=O)O)c1OC`, for which the INHIBITION is 12.65%.
Consider `O=S(=O)(CCN1CCOC(Cn2cccn2)C1)c1ccccc1` (stereo unspecified), for which the INHIBITION is -34.9%.
The figure for `CCC(CC)C(=O)N1CCOC2(COCCN(CC(=O)NC)C2)C1` (stereo unspecified) is 48.52%; for `CC(C)c1cc(NC2CCN(C(=O)N3CCCC3)CC2)ncn1` it is 52.98%.
The figure for `COC(=O)c1cnc2c(c(C)nn2C)c1OC` is -8.44%.
The same measure for `COC1COC2(CCN(Cc3ccc4c(c3)OCO4)CC2)C1` (stereo unspecified): 22.16%; for `CC(C)n1cnc(C2CN(C)c3ccc(C(=O)NC4CCCC4)cc32)n1` (stereo unspecified): 9.36%; for `CCOCC1CN(Cc2cnn(C)c2)Cc2nn(C)cc21` (stereo unspecified): 19.44%.
With `CC(C)c1nn(C)c(N(C)C)c1CNCc1ccc2c(c1)OCCO2`, the INHIBITION is reported as 66.2%.
The same measure for `CCc1cc(CNC(=O)N2Cc3ccccc3N(C)CC2C)[nH]n1` (stereo unspecified): -19.7%.
Take `Cc1noc(C)c1-c1cccc(C2CCCNC2)n1` (stereo unspecified): the INHIBITION was 29.48%.
Take `CCn1nc(C)c(-c2cncn2Cc2ccccc2CN(C)C)c1C`: the INHIBITION is 17.29%.
The same measure for `Cc1ccc2nc(C)cc(C(=O)NC(C)c3nnn[nH]3)c2c1` (stereo unspecified): -67.78%; for `COCC(C)Nc1ccc(-c2nc(Cc3ccc(F)cc3)no2)cn1` (stereo unspecified): 31.51%.
The same measure for `CCc1nsc(N2CCCN(C(=O)c3ccc(CC)o3)CC2)n1`: -2.93%; for `CCc1c(C)nc2cc(-c3nccn3C)nn2c1N1CCCC(CO)C1` (stereo unspecified): -40.66%.
As to `Cc1cc2c(cc1Cl)C=CC1(CCN(CC(=O)NC3CCCC3)CC1)O2`, the INHIBITION is 3.58%.
Regarding `Cn1cnnc1C1CCCN(C(=O)c2cc(Cl)c3c(c2)OCO3)C1` (stereo unspecified), the INHIBITION is reported as 3.9%.
For `CC(C)NC(=O)CCCn1cnc2ccccc2c1=O`, the INHIBITION turned out to be 35.43%.
The figure for `Cn1cc(CN2CCn3cc(CNC(=O)c4cccn4C)nc3C2)cn1` is 16.22%; for `Cc1noc(CCCNS(=O)(=O)N2CCCC2c2ccco2)n1` (stereo unspecified) it is 41.52%; for `COC[C@H]1CC[C@H]2[C@H](CCN2C(=O)c2ccncc2F)O1` it is 39.51%.
With `Cc1cc(C)n(CC2(CNC(=O)C(c3ccc(F)cc3)N(C)C)CC2)n1` (stereo unspecified), the INHIBITION was -4.04%.
The figure for `Cc1nc(NCc2noc(C3CCCO3)n2)c2sccc2n1` (stereo unspecified) is 61.69%.
With `O=c1c(NCc2ccncc2)c(NCC(O)CN2CCOCC2)c1=O` (stereo unspecified), the INHIBITION is recorded as 1.08%.
The figure for `CCn1nc(CC(C)C)cc1C(=O)NCc1c(C)cc(C)nc1OC` is 39.16%; for `COCCOC(=O)N1CCC(c2nccn2CC2CC2)CC1` it is -1.87%.
The figure for `CCN(CC)CCSc1ncnc2[nH]ncc12` is -57.02%.
The figure for `Cc1nc(CN2CCN(C(=O)c3ccc(=O)n(C)c3)CC2)cs1` is -3.4%; for `CCc1ccc(-c2cn3c(C(=O)N[C@H](C(N)=O)[C@@H](C)O)csc3n2)cc1` it is 61.82%.
In the case of `Cn1nc(-c2cccs2)cc1[C@H]1CN2CC[C@H]1C[C@@H]2CNS(C)(=O)=O`, the INHIBITION is recorded as 40.83%.
The same measure for `Cc1ccccc1C(=O)N1CCC2(CCC(C(=O)NCC3CC3)O2)CC1` (stereo unspecified): -28.91%; for `Cc1nnc(SCCC(=O)N(C)Cc2ccc(Cl)s2)[nH]1`: 55.36%.

The values above are taken from ChEMBL document CHEMBL4513216, “Probing the Open Global Health Chemical Diversity Library for Multistage-Active Starting Points for Next-Generation Antimalarials” (ACS Infect Dis, 2020).
